The structures appear in SMILES notation. About 4,300 (8.3%) of roughly 52,000 compounds were called active. No stated cut-off is given here; in the data, active means survival mostly below about 52% (no sharp cut-off); inactive means mostly above about 56%. For the sample, actives were picked, then their nearest neighbours and some compounds at random.

This assay deals with DeltatarO mutant. Description: S. aureus survival, RN4220 and DeltatarO strains – OD600, teichoic acid synthesis inhibitors, primary screen (AID 463173). To be noted: S. aureus RN4220 wild type/DeltatarO growth, OD600, 18 h, stronger effect = lower value, screened at 18.75 µg/mL (by protocol).
Turning to `CSc1nc(NNC(=O)c2ccco2)c2c3c(sc2n1)COC(C)(C)C3`, the survival is 81% (inactive).

With `CCc1nn(CC(=O)NC(C)CC)c(=O)c2cc3c(OC)cccc3n12` (configuration not stated), the survival was 128% (inactive).

With `Cc1ccccc1NC(=O)CSc1cn(CC(=O)N(C(C)C)C(C)C)c2ccccc12`, the survival was 54% (inactive).

As to `CCCCN(CCCNC(=O)c1c(C)oc2nc[nH]c(=O)c12)Cc1ccccc1`, the survival was 53% (active).

Regarding `CCN(Cc1ccccc1)Cc1c(O)ccc2oc(C)c(C(=O)Nc3ccc(C)cc3C)c12`, the survival was 33% (active).

On to `Cc1nc2ccc(S(=O)(=O)CCC(=O)Nc3ccc(C)c(C)c3)cc2s1`, for which the survival is 107% (inactive).

Consider `Cc1cc(C(=O)Nc2ccc(C(C)C)cc2)c2c(C)nn(-c3ccccc3)c2n1`, for which the survival is 73% (inactive).

With `COc1cc(CNCCSc2nnnn2C)ccc1OCc1c(F)cccc1Cl`, the survival was 58% (inactive).

With `Cc1ccc(-c2nc3ccccc3[nH]2)cc1NC(=O)C(C)C`, the survival is 70% (inactive).

On to `CCC(=O)C1=C(c2cccc([N+](=O)[O-])c2)N(C(=O)CC)n2c(nnc2-c2ccccc2)S1`, for which the survival is 8% (active).

Turning to `CCC(=O)N1CCc2cc(CNS(=O)(=O)c3ccc(Cl)s3)ccc21`, the survival is 93% (inactive).

For `CCc1[nH]nc2c1C1(C(=O)N(CC)c3ccccc31)C(C#N)=C(N)O2` (configuration not stated), the survival is 78% (inactive).

With `CCOc1ccc(C2c3[nH]c4ccccc4c3CCN2C(=O)CCc2ccccc2)cc1` (configuration not stated), the survival was 116% (inactive).

Regarding `CC(=O)c1cc(-c2ccc(F)cc2)n(CCC(=O)Nc2nc3ccc(C)cc3s2)c1C`, the survival was 69% (inactive).

On to `COc1ccc(OCC(=O)NC2CC(=O)N(c3cccc(OC)c3)C2)cc1` (configuration not stated), for which the survival was 0% (active).

As to `CN1CC(C(=O)O)CC1=O` (configuration not stated), the survival is 83% (inactive).

On to `Cc1ccc(-c2ccc(=O)n(CC(=O)Nc3cccc(C#N)c3)n2)cc1`, for which the survival is 112% (inactive).

In the case of `COC(=O)CSc1ncc2c(n1)-c1ccccc1N(Cc1ccccc1C)S2(=O)=O`, the survival is 99% (inactive).

As to `CCc1ccc(NC(=O)c2cnn3c(C(F)F)cc(C)nc23)cc1`, the survival was 96% (inactive).

In the case of `COc1ccccc1CNc1ccc(-c2nc(-c3cccnc3)no2)cc1[N+](=O)[O-]`, the survival was 78% (inactive).

On to `CC(C)c1cnc2c(c1SCC(=O)N1CCCCC1)c(=O)n(C)c(=O)n2C`, for which the survival was 107% (inactive).

As for `CC1CCc2sc3ncnc(NCCCN(C)C)c3c2C1` (configuration not stated), the survival was 117% (inactive).

Take `COc1ccc(Cl)cc1NC(=O)c1cc2nc(-c3ccc(C)cc3)cc(C(F)(F)F)n2n1`: the survival was 78% (inactive).

Consider `CC(C)c1nn2c(=O)cc(COC(=O)C3CCCCC3)nc2s1`, for which the survival was 94% (inactive).

On to `CC(C)n1c(N2CCN(Cc3ccc(Cl)cc3)CC2)nc2ccccc21`, for which the survival was 83% (inactive).

On to `O=S(=O)(c1ccc(Cl)cc1)N1CCC(c2ccncc2)CC1`, for which the survival was 73% (inactive).

Consider `COc1ccc(CCNC(=O)CSc2cn(CCNC(=O)c3ccccc3F)c3ccccc23)cc1OC`, for which the survival was 137% (inactive).

For the compound `CCc1ccc(S(=O)(=O)Nc2cc3c(cc2N2CCOCC2)n(C)c(=O)c(=O)n3C)cc1`, the survival was 6% (active).

For the compound `COc1ccc(-c2cc(C(F)(F)F)n3nc(C(=O)NCC45CC6CC(CC(C6)C4)C5)cc3n2)cc1`, the survival is 29% (active).

`COc1ccccc1/C=C/c1nc(C#N)c(NC2CCCCC2)o1`: the survival is 85% (inactive).

Turning to `CCC(=O)Nc1ccc(NC(=O)c2ccc(F)cc2)nc1`, the survival was 85% (inactive).

`O=C(c1cc2ccccc2oc1=O)N(Cc1cccs1)Cc1cccs1`: the survival was 48% (inactive).

Take `CCSc1nc2ccccc2c(OCc2ccc(Cl)cc2)c1C(=O)OC`: the survival was 98% (inactive).

For the compound `O=C(Nc1ccc(Cl)cc1)N1CCN(c2ccc3nnc(-c4ccc(F)cc4)n3n2)CC1`, the survival was 68% (inactive).

With `Cc1ccc(S(=O)(=O)Nc2cc3c(cc2C)n(C)c(=O)c(=O)n3C)cc1`, the survival is -2% (active).

With `Cc1ccc(O)c(-c2n[nH]c3c2C(c2ccccc2F)N(Cc2ccco2)C3=O)c1` (configuration not stated), the survival is 8% (active).

With `CCOC(=O)c1ccc(-n2c(-c3ccc(C)cc3)c(C)n3c4c(=O)n(C)c(=O)n(C)c4nc23)cc1`, the survival was 75% (inactive).

Regarding `COc1ccc(Br)cc1CNC(=O)CCCn1c(=O)c2cccn2c2ccccc21`, the survival is 39% (active).

In the case of `CCN(c1ccccc1)c1ncnc2c1cnn2-c1ccc(C)cc1C`, the survival was 55% (inactive).

`COc1ccc(NC(=O)C(C)n2nc(-c3cc(C)ccc3C)c3c(c2=O)CCCC3)cc1` (configuration not stated): the survival is 38% (active).

`Cc1cc(C)c(NC(=O)CSc2ccc(-c3sc(-c4ccccc4)nc3C)nn2)c(C)c1`: the survival was 33% (inactive).

For `Cn1nnnc1SCCCNCc1ccccc1OCc1ccccc1F`, the survival is 72% (inactive).

As for `CN1CCN(CCNC(=O)c2cnn(-c3ccc(Cl)cc3)c2C2CCN(C(=O)OC(C)(C)C)CC2)CC1`, the survival was 69% (inactive).

With `CC(C)CCNC(=O)[C@@H](c1ccccc1)N1Cc2ccccc2C1=O`, the survival was 12% (active).

Consider `CC(C)(C)C(=O)Nc1c(C(=O)N2CCN(c3ccc(F)cc3)CC2)oc2ccccc12`, for which the survival was 80% (inactive).

In the case of `CCOc1ccc(NC(=O)CSc2nc(-c3ccc(OC)cc3)nc3c2Cc2c(CO)cnc(C)c2O3)cc1`, the survival was 79% (inactive).

As for `COc1ccc(-c2oc3ncn4nc(-c5ccccc5Br)nc4c3c2-c2ccc(OC)cc2)cc1`, the survival was 77% (inactive).

On to `Cn1c(SCc2ccc(F)cc2)nc2ccc(C(=O)NCc3ccccc3)cc21`, for which the survival was 49% (inactive).

`NS(=O)(=O)c1ccc(CCNC(=O)Cn2c(=O)c3cccn3c3ccc(F)cc32)cc1`: the survival was 89% (inactive).

Turning to `Cc1ccc(-n2nc3c(N4CCC(C(=O)NC5CCCCC5)CC4)nnc(C)c3c2C)cc1`, the survival was 81% (inactive).

In the case of `CCCn1cc(S(=O)(=O)c2cccc(Cl)c2)c(=O)c2cc(F)c(N3CCN(CC)CC3)cc21`, the survival was 115% (inactive).

For the compound `Cc1ccc(CCNc2nc3ccccc3c3nc(-c4ccccc4)nn23)cc1`, the survival is 44% (active).

For the compound `CCCCCSc1nc2sc3c(c2c(=O)n1-c1ccccc1)CCN(C(C)=O)C3`, the survival was 77% (inactive).

With `CCCN(CCC)C(=O)Cn1nnc2sc(-c3ccccc3)cc2c1=O`, the survival was 70% (inactive).

As to `CCc1ccc(NC(=O)c2ccc3oc(=O)n(Cc4ccccc4)c3c2)cc1`, the survival was 6% (active).

Regarding `CN1CCN(CCC(=O)Nc2ccc(Cl)cc2)CC1`, the survival is 61% (inactive).

On to `Cc1ccccc1-c1nc2cc(NC(=O)COc3ccc(F)cc3)ccc2o1`, for which the survival is 56% (inactive).

These data come from PubChem BioAssay AID463173 (ICCB-Longwood Screening Facility, Harvard Medical School, 2010).
